{"source": "PubChem BioAssay AID1259343", "about": "(VanderVen Lab, College of Veterinary Medicine, Cornell …, 2017)", "note": "The whole screen tested about 6,200 compounds, of which about 2,900 (47%) were called active. The set was probably picked from earlier hits. This is one part of the list. A number with no mark means an inactive call. Rule as the data show it: active = inhibition above about 50%; inactive = the rest.", "data": [{"assay": "Mycobacterium tuberculosis growth inhibition, primary screen (AID 1259343)", "conditions": "inhibition: at 10 µM, hits give high values; outcome: 10 uM", "values": [{"smiles": "CN1CCc2c(sc(NC(=O)C(C)(C)C)c2-c2nc3ccccc3s2)C1", "inhibition": "52.2% (active)"}, {"smiles": "COc1ccccc1NC(=O)N(Cc1ccsc1)C1CC1", "inhibition": "16%"}, {"smiles": "CCCC(C)NC(=O)CSc1nnc(-c2ccc(Cl)cc2)o1", "note": "(stereo not drawn)", "inhibition": "95.8% (active)"}, {"smiles": "CC1CN(C(=O)c2ccc(NC(=O)C3CC3)cc2)c2ccccc2O1", "note": "(stereo not drawn)", "inhibition": "87.7% (active)"}, {"smiles": "COC(=O)c1cc2cc(Br)ccc2oc1=O", "inhibition": "-45.4%"}, {"smiles": "CCOc1ccc(Br)c(C=Nc2ccc3oc(=O)ccc3c2)c1O", "inhibition": "81.3% (active)"}, {"smiles": "CC(C)(C)C1CCN(c2ncnc(Oc3ccc(F)cc3)c2N)CC1", "inhibition": "25.6%"}, {"smiles": "CN(Cc1ccc(Cl)cc1)c1nccc(-c2cc(C(=O)O)ccn2)n1", "inhibition": "17.6%"}, {"smiles": "CC(C)n1c(CCC(=O)O)ccc1-c1ccc(Br)cc1", "inhibition": "50.3% (active)"}, {"smiles": "CCSc1nnc2c(n1)OC(c1ccc(OCc3ccccc3)cc1)Nc1ccccc1-2", "note": "(stereo not drawn)", "inhibition": "83% (active)"}, {"smiles": "O=C(Nc1ccc(Oc2ccccc2)nc1)C1CCN(C(=O)c2cccs2)CC1", "inhibition": "77.1% (active)"}, {"smiles": "O=[N+]([O-])c1ccc(O)c2ncccc12", "inhibition": "102% (active)"}, {"smiles": "Clc1ccc(OCCOCCOc2ccc(Cl)cc2)cc1", "inhibition": "21.3%"}, {"smiles": "O=S(=O)(Nc1ccc(OC(F)F)c(Cl)c1)c1ccc(Cl)c(Cl)c1", "inhibition": "-2.94%"}, {"smiles": "CCOc1ccc(OCCOc2ccc(Cl)cc2)cc1", "inhibition": "93.8% (active)"}, {"smiles": "CCOC(=O)C1(CCc2ccccc2)CCCN(Cc2cccn2-c2ncccn2)C1", "note": "(stereo not drawn)", "inhibition": "13%"}, {"smiles": "Cc1cc(NC(=O)c2cccc(C(F)(F)F)c2)n(-c2nc(C)c(C)c(=O)[nH]2)n1", "inhibition": "33.9%"}, {"smiles": "N#Cc1sc(-c2cccc(Cl)c2)cc1N", "inhibition": "42.5%"}, {"smiles": "O=C1Oc2ccccc2C1=Cc1c(Cl)cccc1Cl", "inhibition": "59% (active)"}, {"smiles": "c1csc(-c2nc(SCC3COc4ccccc4O3)n[nH]2)c1", "note": "(stereo not drawn)", "inhibition": "-27.5%"}, {"smiles": "CCOC(=O)c1sc(N)c(C(=O)OCC)c1C", "inhibition": "32.7%"}, {"smiles": "CCOc1ccc(OCCCCOc2ccccc2C(C)=O)cc1", "inhibition": "98% (active)"}, {"smiles": "Cc1cc(NC(=O)c2cccc([N+](=O)[O-])c2C)n(-c2nc(C)c(C)c(=O)[nH]2)n1", "inhibition": "98.3% (active)"}, {"smiles": "COc1ccc(Br)cc1CN(C)CC(=O)Nc1cc(Cl)cc(Cl)c1", "inhibition": "-7.89%"}, {"smiles": "O=[N+]([O-])c1c(Sc2nnnn2-c2ccccc2)nc2sccn12", "inhibition": "99.2% (active)"}, {"smiles": "O=C(O)C1C2C=CC(O2)C1C(=O)NCc1ccccc1Cl", "note": "(stereo not drawn)", "inhibition": "23.3%"}, {"smiles": "C=CCOc1ccc(S(=O)(=O)c2ccc(O)cc2)cc1", "inhibition": "24.3%"}, {"smiles": "Cc1cc(=O)[nH]c(-n2nc(-c3cccs3)cc2NC(=O)c2cccs2)n1", "inhibition": "98.9% (active)"}, {"smiles": "O=C(NNC(=O)c1ccc(COc2ccccc2)o1)c1ccco1", "inhibition": "59.7% (active)"}, {"smiles": "CC1CCc2c(sc3nc(C(C)N4CCOCC4)[nH]c(=O)c23)C1", "note": "(stereo not drawn)", "inhibition": "49.6%"}, {"smiles": "CCCSc1nnnn1-c1ccc(O)cc1", "inhibition": "55% (active)"}, {"smiles": "Cc1oc(-c2ccccc2)nc1C(=O)NCC1CCCCC1", "inhibition": "16.3%"}, {"smiles": "Cc1ccc(CN(C)C(=O)COc2ccc(O)cc2)o1", "inhibition": "80.2% (active)"}, {"smiles": "CCCCOc1ccc(C(=O)Nc2cc(C)nn2-c2nc(CCC)cc(=O)[nH]2)cc1", "inhibition": "101% (active)"}, {"smiles": "Cc1c(CN2CCCC(C(=O)Nc3cccc(-n4cccn4)c3)C2)[nH]c2ccccc12", "note": "(stereo not drawn)", "inhibition": "35.5%"}, {"smiles": "FC(F)(F)CCc1ccnc(N[C@@H]2C[C@H]2c2ccccc2)n1", "inhibition": "30.5%"}, {"smiles": "Cc1ccc(-c2nsc(C(=O)N3CCCC(C)C3)c2N)cc1", "note": "(stereo not drawn)", "inhibition": "47.8%"}, {"smiles": "CC(=O)c1ccc(C(=O)N(C)C(C)c2ccc(Cl)cc2)s1", "note": "(stereo not drawn)", "inhibition": "25.1%"}, {"smiles": "FC(F)(F)c1ccc(Cn2ccnc2CNC2CCCCC2)cc1", "inhibition": "21.3%"}, {"smiles": "CCOC(=O)C(C)Sc1ncnc2c1nnn2Cc1ccc(Cl)cc1", "note": "(stereo not drawn)", "inhibition": "50.4% (active)"}, {"smiles": "COc1cccc(C2c3c(oc4cc(C)c(C)cc4c3=O)C(=O)N2c2nccs2)c1OC", "note": "(stereo not drawn)", "inhibition": "-18.6%"}, {"smiles": "CC(NC(=O)c1ccc([N+](=O)[O-])o1)C1CC2CCC1C2", "note": "(stereo not drawn)", "inhibition": "101% (active)"}, {"smiles": "O=C(NNc1ccccc1)C(O)C(O)C(=O)NNc1ccccc1", "note": "(stereo not drawn)", "inhibition": "83.3% (active)"}, {"smiles": "Cc1[nH]c2ccccc2c1N=Nc1cccc2ccccc12", "inhibition": "-9.25%"}, {"smiles": "OC1(c2ccc(OCc3ccccc3)cc2)CCOCC1", "inhibition": "30.5%"}, {"smiles": "COc1cc(C(=O)N2CCOC(COc3ccc(C)cc3)C2)cc(Cl)n1", "note": "(stereo not drawn)", "inhibition": "29.3%"}, {"smiles": "CCCc1cc(=O)[nH]c(-n2nc(C)cc2NC(=O)c2cc(OC)cc(OC)c2)n1", "inhibition": "-22.1%"}, {"smiles": "S=C(NNc1ccccc1)NC12CC3CC(CC(C3)C1)C2", "inhibition": "84.2% (active)"}, {"smiles": "Cc1ccc(-c2csc3nc(C4CC4)[nH]c(=O)c23)c(C)c1", "inhibition": "6.81%"}, {"smiles": "Cc1ccc(C(=O)Nc2cc(C)nn2-c2nc(C)cc(=O)[nH]2)cc1", "inhibition": "101% (active)"}, {"smiles": "N#Cc1ccc(CNc2ccccc2Br)cc1", "inhibition": "49.2%"}, {"smiles": "Cc1cc(OCCCn2cnc3ccccc32)ccc1[N+](=O)[O-]", "inhibition": "61.1% (active)"}, {"smiles": "CCCc1oc2cc(O)ccc2c(=O)c1Oc1ccccc1", "inhibition": "80.2% (active)"}, {"smiles": "CC1CCN(S(=O)(=O)N2CC=C(c3c[nH]c4ccccc34)CC2)CC1", "inhibition": "29.2%"}, {"smiles": "O=C(Nc1cccc(-c2cccc(Cl)c2)c1)C1CCN(C(=O)c2ccccc2)CC1", "inhibition": "85.9% (active)"}, {"smiles": "CCCCCOc1cc(C)ccc1S(=O)(=O)N1CCCC1", "inhibition": "41.6%"}, {"smiles": "CC(On1nnc2ccc(Cl)cc21)C(=O)NC(=O)NC1CCCCC1", "note": "(stereo not drawn)", "inhibition": "27.5%"}, {"smiles": "CNC(=O)NC(=O)COc1ccc(-c2ccccc2)cc1Cl", "inhibition": "40.5%"}, {"smiles": "CCOC(=O)CCCNC(=O)CSc1n[nH]c(-c2ccc(Br)cc2)n1", "inhibition": "74.5% (active)"}, {"smiles": "Cc1nc(-n2nc(-c3cccs3)cc2NC(=O)c2ccccc2Cl)[nH]c(=O)c1C", "inhibition": "61% (active)"}, {"smiles": "O=C(Cn1nc(-c2ccc(F)cc2)oc1=O)N1CCSc2ccccc21", "inhibition": "80.5% (active)"}, {"smiles": "Cc1nc(COc2ccc(Oc3nccs3)cc2)oc1C", "inhibition": "80% (active)"}, {"smiles": "Cc1ccc(-c2nnc(SCC(=O)c3ccc4c(c3)OCO4)n2C)cc1", "inhibition": "89.8% (active)"}, {"smiles": "CCOC(=O)Cn1c(=NC(=O)c2cc(C)no2)sc2cc(Cl)ccc21", "inhibition": "-4.33%"}, {"smiles": "Cc1cc(=O)[nH]c(-n2nc(-c3cccs3)cc2NC(=O)C2CCCCC2)n1", "inhibition": "100% (active)"}, {"smiles": "Cc1oc(-c2cc3c(cc2Cl)OCO3)nc1CN1CCCC1c1ccc(F)cc1", "note": "(stereo not drawn)", "inhibition": "19.7%"}, {"smiles": "CC(C)NC(=O)c1ccc(-c2ccc([N+](=O)[O-])cc2Cl)o1", "inhibition": "37.9%"}, {"smiles": "Brc1c(-c2ccccc2)nc2ccccn12", "inhibition": "40%"}, {"smiles": "CCOC1=CC(=O)N(Cc2ccccc2)C1", "inhibition": "48.1%"}, {"smiles": "c1ccc2c(c1)CCN(c1ncnc3c1oc1ccccc13)C2", "inhibition": "19.2%"}, {"smiles": "CC(NS(=O)(=O)c1ccc(Cl)c(C(F)(F)F)c1)C1CC2CCC1C2", "note": "(stereo not drawn)", "inhibition": "inactive"}, {"smiles": "CCOC(=O)c1ccc(NC(=O)N2CCc3nc(Cc4ccccc4OC)nc(N4CCOCC4)c3C2)cc1", "inhibition": "61.8% (active)"}, {"smiles": "C=CCNC(=O)N(Cc1ccccn1)c1ccc(Oc2cccc(F)c2)nc1", "inhibition": "39.1%"}, {"smiles": "Cc1cc2nc(CN(C)Cc3nc(Cc4cccc(C(F)(F)F)c4)no3)[nH]c2cc1C", "inhibition": "inactive"}, {"smiles": "COc1ccccc1CNC(=O)C1(S(=O)(=O)c2ccc(Cl)cc2)CCCC1", "inhibition": "2.93%"}, {"smiles": "Brc1ccc(OCCOc2cccc(-n3cnnn3)c2)cc1", "inhibition": "69.1% (active)"}, {"smiles": "Cn1c(=S)[nH]c2c(-c3ccccc3)csc2c1=O", "inhibition": "20.9%"}, {"smiles": "CN(C)c1ccc(N=C2N=C(Nc3ccc(N(C)C)cc3)c3ccccc32)cc1", "inhibition": "44.8%"}, {"smiles": "O=C(CCc1ccccc1)N1CCN(c2ccc(O)cc2)CC1", "inhibition": "78.6% (active)"}, {"smiles": "O=C(NN=Cc1ccccc1O)c1cc(C23CC4CC(CC(C4)C2)C3)[nH]n1", "inhibition": "28.4%"}, {"smiles": "CCOC(=O)C(C)Sc1ncnc2c1nnn2-c1ccc(OC)cc1", "note": "(stereo not drawn)", "inhibition": "75.5% (active)"}, {"smiles": "Cc1ccc(OCc2cc(C(=O)NC(C)c3nc(-c4ccccc4)no3)no2)cc1C", "note": "(stereo not drawn)", "inhibition": "23%"}, {"smiles": "CC(NC(=O)C=Cc1cccs1)C1CC2CCC1C2", "note": "(stereo not drawn)", "inhibition": "36.7%"}, {"smiles": "CNc1nc2cnc(Nc3ccc(Oc4ccccc4)cc3)cc2n1CCOC", "inhibition": "69.3% (active)"}, {"smiles": "CS(=O)(=O)NC(=O)c1ccc(Oc2ccc(F)cc2F)cc1", "inhibition": "72.8% (active)"}, {"smiles": "Cc1cccc(CN2CCCC(C(=O)Nc3ccc(-c4cscn4)cc3)C2)c1", "note": "(stereo not drawn)", "inhibition": "88.8% (active)"}, {"smiles": "Cc1cc(C)c(NC(=O)c2cc(C)nc3c2cnn3C(C)C)c(C)c1", "inhibition": "59.8% (active)"}, {"smiles": "CCc1cc(=O)[nH]c(-n2nc(C)cc2NC(=O)C2CC(=O)N(c3ccccc3)C2)n1", "note": "(stereo not drawn)", "inhibition": "101% (active)"}, {"smiles": "COCC(C)NC(=O)CCc1nnc(CCC2CCCCC2)o1", "note": "(stereo not drawn)", "inhibition": "inactive"}, {"smiles": "COc1ccc(N=C(c2cc([N+](=O)[O-])cc([N+](=O)[O-])c2)n2ccnc2)cc1", "inhibition": "92.1% (active)"}, {"smiles": "CC1Oc2ccccc2OC1C(=O)NCCOc1ccc2ccccc2c1", "note": "(stereo not drawn)", "inhibition": "29.2%"}, {"smiles": "O=C(Nc1cccc(-c2ccc(F)cc2)c1)C1CCCN(Cc2cccnc2)C1", "note": "(stereo not drawn)", "inhibition": "47.1%"}, {"smiles": "NC(=O)C1CCN(c2ccc(S(=O)(=O)C(F)(F)F)cc2)C1", "note": "(stereo not drawn)", "inhibition": "-74.6%"}, {"smiles": "N#Cc1ccccc1Sc1ccc(C(N)=O)cc1", "inhibition": "-41.2%"}, {"smiles": "Oc1ccc2oc3c(c2c1)CCCC3", "inhibition": "44.4%"}, {"smiles": "CCCOc1ccc2c(c1)OCC(C(=O)Nc1cnn(C)c1)=C2", "inhibition": "-4.68%"}, {"smiles": "N#CCc1ccc(Oc2ccc(C(=O)O)cc2)cc1", "inhibition": "34.3%"}, {"smiles": "Nc1c(C(=O)c2ccc(Br)s2)oc2ccccc12", "inhibition": "43.5%"}, {"smiles": "Clc1cnc(NN=Cc2cccs2)c(Cl)c1", "inhibition": "-11.6%"}, {"smiles": "O=S(=O)(CCNc1ccc(Br)cc1)c1ccc(Cl)cc1", "inhibition": "93.3% (active)"}, {"smiles": "CC(NC(=O)c1ccc(C(F)(F)F)cc1)c1ccco1", "note": "(stereo not drawn)", "inhibition": "62.5% (active)"}, {"smiles": "CCCCN1CCC(COC(=O)c2cc(Cl)c(N)c3c2OCCO3)CC1", "inhibition": "98.9% (active)"}, {"smiles": "COc1ccc(-c2noc(CN3CCC(O)(c4cccc(C(F)(F)F)c4)CC3)n2)cc1", "inhibition": "56.9% (active)"}]}]}
